Experimental data published in PubChem BioAssay AID1671202 (University of Kansas High Throughput Screening Laboratory, 2021).
About 6,900 (3.6%) of roughly 190,000 compounds were called active. The list comes from a sample in which actives are over-represented; it also holds similar structures and randomly drawn compounds. Unmarked numbers belong to inactive results. Rule as the data show it: active = inhibition above about 50%; inactive = the rest.

The molecules below were run against Huntingtin (Homo sapiens) (UniProt P42858) (assay: mutant huntingtin-calmodulin interaction inhibitors – biochemical, AlphaScreen, primary screen (AID 1671202;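 also: 0% = both proteins with DMSO and 100% = one protein alone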)). Conditions: AlphaScreen His-mHTT/GST-CaM binding, luminescence; at 15 µM, active compounds read high.
Huntingtin (Homo sapiens), sequence (P42858 whole entry, looked up, stated change not applied): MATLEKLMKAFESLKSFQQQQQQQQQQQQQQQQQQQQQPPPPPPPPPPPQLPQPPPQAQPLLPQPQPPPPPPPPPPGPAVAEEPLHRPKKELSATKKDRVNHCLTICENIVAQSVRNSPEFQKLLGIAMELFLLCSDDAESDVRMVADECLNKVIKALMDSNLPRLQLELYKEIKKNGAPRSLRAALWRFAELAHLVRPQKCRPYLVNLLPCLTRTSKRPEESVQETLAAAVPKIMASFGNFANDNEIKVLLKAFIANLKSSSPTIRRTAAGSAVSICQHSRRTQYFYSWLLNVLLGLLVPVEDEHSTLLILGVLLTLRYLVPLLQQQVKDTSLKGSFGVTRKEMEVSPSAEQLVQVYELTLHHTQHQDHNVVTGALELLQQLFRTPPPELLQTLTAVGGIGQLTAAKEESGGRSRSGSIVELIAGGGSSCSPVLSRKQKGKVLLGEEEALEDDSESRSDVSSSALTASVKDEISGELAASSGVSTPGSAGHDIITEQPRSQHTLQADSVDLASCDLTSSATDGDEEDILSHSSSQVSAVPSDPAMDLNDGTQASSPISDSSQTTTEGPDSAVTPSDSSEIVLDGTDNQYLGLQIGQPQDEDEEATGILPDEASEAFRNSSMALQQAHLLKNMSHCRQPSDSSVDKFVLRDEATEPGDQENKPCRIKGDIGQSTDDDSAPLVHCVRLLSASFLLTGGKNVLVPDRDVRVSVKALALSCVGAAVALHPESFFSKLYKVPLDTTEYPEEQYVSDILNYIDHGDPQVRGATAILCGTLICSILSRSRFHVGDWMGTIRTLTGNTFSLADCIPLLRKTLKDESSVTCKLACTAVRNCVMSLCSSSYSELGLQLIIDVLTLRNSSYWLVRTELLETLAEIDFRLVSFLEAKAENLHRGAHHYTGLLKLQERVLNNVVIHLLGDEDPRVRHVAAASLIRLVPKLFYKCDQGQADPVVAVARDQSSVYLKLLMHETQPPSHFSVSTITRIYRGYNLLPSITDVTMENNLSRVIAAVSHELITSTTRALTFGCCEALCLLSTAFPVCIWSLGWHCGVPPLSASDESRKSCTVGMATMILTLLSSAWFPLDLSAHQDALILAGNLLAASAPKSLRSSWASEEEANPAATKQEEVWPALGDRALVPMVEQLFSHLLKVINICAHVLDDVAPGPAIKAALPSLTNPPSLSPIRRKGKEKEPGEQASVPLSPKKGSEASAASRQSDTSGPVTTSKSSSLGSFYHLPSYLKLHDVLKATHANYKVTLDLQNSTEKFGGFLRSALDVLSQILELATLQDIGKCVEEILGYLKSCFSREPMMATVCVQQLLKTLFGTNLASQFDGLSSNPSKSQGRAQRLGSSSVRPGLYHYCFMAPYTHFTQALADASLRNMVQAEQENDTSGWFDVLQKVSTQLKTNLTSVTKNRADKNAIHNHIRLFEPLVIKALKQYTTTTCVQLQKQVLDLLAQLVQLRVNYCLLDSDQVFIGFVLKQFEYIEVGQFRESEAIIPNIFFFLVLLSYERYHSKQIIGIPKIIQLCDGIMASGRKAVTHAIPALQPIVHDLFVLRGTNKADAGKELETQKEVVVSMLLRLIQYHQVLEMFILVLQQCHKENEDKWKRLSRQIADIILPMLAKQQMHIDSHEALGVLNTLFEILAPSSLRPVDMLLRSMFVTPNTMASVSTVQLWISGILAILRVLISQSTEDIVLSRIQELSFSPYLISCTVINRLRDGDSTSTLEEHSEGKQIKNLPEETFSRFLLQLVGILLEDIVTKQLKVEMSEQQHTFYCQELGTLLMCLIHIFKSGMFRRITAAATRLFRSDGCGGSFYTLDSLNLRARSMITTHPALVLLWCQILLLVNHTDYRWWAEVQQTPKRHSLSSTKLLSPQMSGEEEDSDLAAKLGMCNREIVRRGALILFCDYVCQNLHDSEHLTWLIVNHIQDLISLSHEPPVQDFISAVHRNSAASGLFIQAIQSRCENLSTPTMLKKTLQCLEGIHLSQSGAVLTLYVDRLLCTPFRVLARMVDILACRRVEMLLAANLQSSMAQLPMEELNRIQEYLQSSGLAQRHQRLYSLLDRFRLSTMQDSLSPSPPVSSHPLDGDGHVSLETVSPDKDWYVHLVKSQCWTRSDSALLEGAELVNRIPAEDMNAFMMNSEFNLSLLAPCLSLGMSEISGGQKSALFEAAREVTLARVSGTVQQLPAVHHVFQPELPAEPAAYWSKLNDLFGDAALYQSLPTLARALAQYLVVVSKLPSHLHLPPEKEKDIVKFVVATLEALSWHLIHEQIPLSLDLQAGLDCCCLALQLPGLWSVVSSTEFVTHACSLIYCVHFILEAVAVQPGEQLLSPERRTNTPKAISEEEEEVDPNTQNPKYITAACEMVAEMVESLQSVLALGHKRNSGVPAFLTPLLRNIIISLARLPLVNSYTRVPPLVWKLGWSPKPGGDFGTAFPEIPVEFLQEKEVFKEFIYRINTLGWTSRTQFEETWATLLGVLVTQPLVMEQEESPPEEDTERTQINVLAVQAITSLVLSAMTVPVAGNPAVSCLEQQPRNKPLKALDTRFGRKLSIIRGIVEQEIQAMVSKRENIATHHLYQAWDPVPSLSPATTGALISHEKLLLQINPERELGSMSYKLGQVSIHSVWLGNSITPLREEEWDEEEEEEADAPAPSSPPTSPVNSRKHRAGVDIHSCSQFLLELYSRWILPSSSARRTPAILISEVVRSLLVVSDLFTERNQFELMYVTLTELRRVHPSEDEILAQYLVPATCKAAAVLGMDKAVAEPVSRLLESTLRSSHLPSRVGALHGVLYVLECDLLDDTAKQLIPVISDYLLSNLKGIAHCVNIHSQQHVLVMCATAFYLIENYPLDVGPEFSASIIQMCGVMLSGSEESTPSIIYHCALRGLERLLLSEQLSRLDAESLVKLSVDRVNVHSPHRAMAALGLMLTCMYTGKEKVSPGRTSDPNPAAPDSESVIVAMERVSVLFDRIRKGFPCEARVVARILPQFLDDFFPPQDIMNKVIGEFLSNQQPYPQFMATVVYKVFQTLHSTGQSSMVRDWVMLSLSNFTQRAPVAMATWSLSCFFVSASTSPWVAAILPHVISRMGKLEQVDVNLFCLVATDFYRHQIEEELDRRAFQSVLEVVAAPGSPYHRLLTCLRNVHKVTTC
Work on `O=C(CCS(=O)(=O)Cc1ccccc1F)NCCCN1CCCCC1` yielded an inhibition of 1%.
`N#C/C(=C\c1ccc(F)cc1)c1nc(-c2ccc([N+](=O)[O-])cc2)cs1` was tested, and the inhibition was 1.8%.
`CCOc1ccc(-c2nn(C)c(C)c2Oc2ccccc2)c(O)c1` showed an inhibition of -3.5%.
Work on `COc1ccc(C=C2Oc3c(ccc(OC(=O)N4CCOCC4)c3C)C2=O)cc1OC` yielded an inhibition of 1.6%.
`COc1ccc(-c2c(C)c3ccc(O)c(CN4CCCC4)c3oc2=O)cc1OC` was tested, and the inhibition was 2.3%.
In the case of `CC(C)n1cnc2cc(CNC(=O)c3ccccn3)ccc21`, the inhibition is reported as 14%.
In the case of `O=C(c1cccs1)N1CC(c2nc(-c3ncccn3)no2)C1`, the inhibition is reported as -5.2%.
`O=[N+]([O-])c1ccccc1/C=C/CN1CCN(C/C=C/c2ccccc2)CC1` was tested, and the inhibition was 75.3% (active).
Work on `CCN(CC)c1ncc2c(n1)CCC(C(=O)N(C)c1ccc(C)c(C)c1)C2` (stereo not drawn) yielded an inhibition of 25.8%.
`Cc1ccc(C2NC(=O)c3c(sc4c3CCCC4)N2)cc1` (stereo not drawn) showed an inhibition of 5%.
`Cn1cc(C(NS(=O)(=O)c2ccc(Cl)cc2)C(Cl)(Cl)Cl)c2ccccc21` (stereo not drawn) was tested, and the inhibition was 77% (active).
`O=C1/C(=C/c2ccc3c(c2)OCO3)CCC/C1=C\c1ccc2c(c1)OCO2` was tested, and the inhibition was 58% (active).
Work on `O=C(NCc1[nH]nc2ccccc12)c1ccc(Br)o1` yielded an inhibition of -1.8%.
In the case of `Cc1cc(C2CCCN2C(=O)c2cc(-c3ccccc3F)no2)no1` (stereo not drawn), the inhibition is reported as -0.13%.
For `Cc1cc(C(=O)N2CC(C(=O)Nc3cccc(NS(C)(=O)=O)c3)C2)no1`, the inhibition was -19.8%.
`COc1ccc(S(=O)(=O)CCC(=O)Nc2ccccc2C(F)(F)F)cc1` gave an inhibition of 1%.
`COc1ccc(CNC(=O)C(=O)Nc2ccc(OC)cc2)cc1` was tested, and the inhibition was -2.2%.
With `c1ccc(-c2n[nH]c(C3CCCN(Cc4ccccn4)C3)n2)cc1` (stereo not drawn) the inhibition was 100% (active).
For `Cc1cccc(-c2cc3n(n2)CCCN(C(=O)C(C)Oc2ccccc2)C3)c1` (stereo not drawn), the inhibition was 42.9%.
For `CCN1c2ccc(C)cc2C(=O)NC12CCN(C(=O)c1cccc(C)c1)CC2`, the inhibition was -2.5%.
For `O=S1(=O)c2ccccc2S(=O)(=O)N1c1cc(F)ccc1F`, the inhibition was 6%.
In the case of `N#Cc1ccc(C(=O)NCc2[nH]nc3ccccc23)cc1`, the inhibition is reported as 64.3% (active).
`CCN(CC)CCC(c1cc(OC)c(OC)c(OC)c1)c1c(OC)cc(OC)c2c(-c3ccccc3)cc(=O)oc12` (stereo not drawn) was tested, and the inhibition was -4.8%.
For `CCN=C1SC(C(=O)Nc2ccc(Cl)cc2)CC(=O)N1CC` (stereo not drawn), the inhibition was 7%.
`O=C(NCc1ccc2c(c1)OCO2)c1cc2c(s1)CCN(C(=O)c1ccc(F)cc1)C2` gave an inhibition of 1.84%.
Work on `CN(C)Cc1c(O)ccc2c1OC(=Cc1cccs1)C2=O` yielded an inhibition of 1.1%.
`CCS(=O)(=O)NCC1CCC(C(=O)Nc2ccccc2C)CC1` (stereo not drawn) showed an inhibition of -10.6%.
`COc1ccc(-c2cc(C(F)(F)F)n3nc(C(=O)N4CCC(C)CC4)cc3n2)cc1OC` gave an inhibition of 4%.
Work on `Cc1ccc(C(=O)N2CCC(CCNS(=O)(=O)c3ccccc3F)CC2)cc1` yielded an inhibition of 39.1%.
`O=C(NC(n1cnc2c(Cl)ncnc21)C(Cl)(Cl)Cl)c1ccccc1` (stereo not drawn) showed an inhibition of -3%.
For `CN1CCC(NC(=O)C2CCN(c3nc4ccc(-c5ccsc5)nc4s3)CC2)CC1`, the inhibition was 70.8% (active).
In the case of `N#CC1=C2C=CC(O)=CC2OC=C1N` (stereo not drawn), the inhibition is reported as 55.1% (active).
Molecule `CCOc1ccc(CN2C(=O)CCC2(C)C(=O)NC2CCCC2)cc1OC` (stereo not drawn) has an inhibition of 16%.
With `O=C(CSc1nc2[nH]ncc2c(=O)n1-c1ccccc1)c1ccc(Cl)c(Cl)c1` the inhibition was 48%.
With `C=CCn1c(SC(CCO)C(=O)N2CCCCC2)nc2sc3c(c2c1=O)CCCC3` (stereo not drawn) the inhibition was 35.2%.
`COc1ccc(CC(=O)Nc2ccc(S(=O)(=O)Nc3c(C)cc(C)cc3C)cc2)cc1` gave an inhibition of 13%.
`Cc1[nH]c(=O)[nH]c(=O)c1S(=O)(=O)NC1=NCCS1` was tested, and the inhibition was 3%.
Molecule `CCN1CCN(c2ncc3c(n2)CCN(Cc2cc(OC)c(OC)cc2OC)C3)CC1` has an inhibition of 23.9%.
